Bim-Mcl-1: inhibitors of Bim peptide binding to Mcl-1, primary screen, biochemical, bead-based flow cytometry, multiplex; Bim peptide-Mcl-1 binding; Induced myeloid leukemia cell differentiation protein Mcl-1 (Homo sapiens), Q07820; AID 1009, 2008; actives 0.1% (n = 190,000); inhibition, % at 10 µM; in the data active means inhibition above about 40%;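 further: 0% = no compound tracer wells and 100% = peptide blocker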
Target sequence (Q07820 whole entry, looked up): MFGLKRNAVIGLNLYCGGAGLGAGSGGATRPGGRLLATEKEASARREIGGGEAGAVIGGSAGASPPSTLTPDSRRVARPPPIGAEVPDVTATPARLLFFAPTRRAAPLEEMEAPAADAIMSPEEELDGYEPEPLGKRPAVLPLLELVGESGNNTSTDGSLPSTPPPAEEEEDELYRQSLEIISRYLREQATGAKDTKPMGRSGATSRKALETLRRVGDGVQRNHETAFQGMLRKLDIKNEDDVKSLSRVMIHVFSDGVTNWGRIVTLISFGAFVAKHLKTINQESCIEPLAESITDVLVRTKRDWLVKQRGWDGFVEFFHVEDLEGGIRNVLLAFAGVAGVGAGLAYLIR
Calpain2 inh: inhibitors of pig calpain II, primary screen, biochemical, fluorogenic peptide substrate, 1536-well; purified calpain II, 30 min; inhibition, % at 16 µM; actives 0.37% (n = 220,000); AID 1236, 2008;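 active means inhibition above about 50%, limit read from the data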
Mcl1 Noxa PPI: Mcl-1/Noxa binding inhibitors, primary screen, biochemical, TR-FRET, 1536-well. Induced myeloid leukemia cell differentiation protein Mcl-1 (Homo sapiens), Q07820. TR-FRET Mcl-1/Noxa peptide binding, 2 h. inhibition, % at 21.7 µM. actives 1.5% (n = 220,000);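 active means compounds that cut the protein-peptide binding signal by more than 50% relative to plate controls in a single-dose test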;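 further: His-tagged Mcl-1 with rhodamine Noxa BH3 peptide and terbium anti-His antibody; 0% = Mcl-1 plus Noxa peptide wells and 100% = peptide-only wells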
Mcl1 Bid PPI: Mcl-1/Bid binding inhibitors, primary screen, biochemical, TR-FRET, 1536-well; Induced myeloid leukemia cell differentiation protein Mcl-1 (Homo sapiens), Q07820; TR-FRET Mcl-1/Bid-Dy647 peptide binding; actives 0.97% (n = 220,000); inhibition, % at 21.7 µM;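 active means compounds that cut the binding signal by more than half at the single screening dose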;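 further: His-tagged Mcl-1 with europium anti-His antibody binding Bid BH3 peptide; 0% = Mcl-1 plus peptide wells and 100% = peptide-only wells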
p47phox inh: p47phox/p22phox peptide binding inhibitors, primary screen, biochemical, uHTS, NADPH oxidase regulatory subunit; fluorescence polarization, 2 h; inhibition, % at 24.7 µM; actives 0.53% (n = 220,000); AID 1274, 2008;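 active means inhibition above about 30%, limit read from the data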;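 further: 0% = p47phox with labelled peptide and 100% = labelled peptide alone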
14-3-3 Bad inh: inhibitors of 14-3-3 zeta/Bad binding, primary screen, biochemical, TR-FRET, bovine 14-3-3 zeta; 14-3-3 protein zeta/delta (Bos taurus), P63103; TR-FRET 14-3-3zeta/Dy647-pBad peptide displacement, 1 h; inhibition, % at 21.7 µM; actives 0.71% (n = 220,000); AID 781, 2007;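 active means inhibition above about 70%, limit read from the data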;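 further: 0% = full 14-3-3 plus peptide FRET controls and 100% = background without 14-3-3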
Target sequence (P63103 whole entry, looked up): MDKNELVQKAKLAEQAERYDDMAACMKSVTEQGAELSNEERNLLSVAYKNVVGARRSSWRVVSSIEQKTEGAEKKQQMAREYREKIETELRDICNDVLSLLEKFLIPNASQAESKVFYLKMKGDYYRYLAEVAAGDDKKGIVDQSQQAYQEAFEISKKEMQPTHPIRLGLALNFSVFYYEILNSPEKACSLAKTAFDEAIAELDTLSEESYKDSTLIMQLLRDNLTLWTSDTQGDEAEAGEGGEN
An asterisk follows results filed as active; . = no result shown; [ ] = dose if it differs, or a comment. A selection: hits, their analogues and other compounds. The true share with any hit is near 3.4%.

SMILES | Bim-Mcl-1 | Calpain2 inh | Mcl1 Noxa PPI | Mcl1 Bid PPI | p47phox inh | 14-3-3 Bad inh
CC1CCCN(CCOc2ccc3ccccc3c2Br)C1 (stereo unspecified) | 0 | 1 | 9 | 5 | -12 | 9
CCc1nnc(NS(=O)(=O)c2ccc(NC(=O)c3cc4ccccc4oc3=O)cc2)s1 | -7 | -8 | 64* | 8 | -5 | -1
Cc1ccc(C(C)C)c(OCc2n[nH]c(=S)o2)c1 | 1 | -36 | -11 | -43 | -34 | -28
NC(=O)c1cc(N)ccc1N1CCCCC1 | -3 | 7 | 5 | -55 | -4 | -1
COc1ccc(-c2ccc(C#N)c(SCC(=O)Nc3sc4c(c3C#N)CCC4)n2)cc1OC | 18 | -73 | 16 | 73* | 34* | 92*[fluorescence artefact?]
CCOC(=O)c1c(C)[nH]c(C(=O)COC(=O)/C=C/c2ccc3c(c2)OCO3)c1C | -1 | -12 | 24 | 56* | -35 | 5
COc1ccc(C(=O)Nc2ncc3c(n2)CC(c2ccco2)CC3=O)cc1 (stereo unspecified) | 1 | 5 | 52* | -25 | -6 | -11
O=C(O)/C(=C\c1ccco1)NC(=O)c1cccc2ccccc12 | 2 | 8 | 27 | -10 | 127* | 1
Cc1c(CCC(=O)O)c(=O)oc2c(C)c(OCc3cc4c(cc3Cl)OCO4)ccc12 | . | 9 | 58* | -31 | 3 | -5
COc1ccc(N2CCN(CC(=O)NC(=O)NCc3ccco3)CC2)cc1 | -5 | -26 | 8 | -49 | -30 | -8
COc1ccc(Br)cc1C(=O)N/N=C/c1ccc([N+](=O)[O-])cc1 | -3 | -88 | 17 | 5 | -5 | 15
COC(=O)c1cn(NC(=O)c2ccccc2[N+](=O)[O-])c(=O)c2ccccc12 | 0 | 14 | 13 | -13 | -1 | -9
CCOC(=O)C1CCCN(c2ccc(NC(=O)c3snc4c(=O)[nH]cnc34)cc2)C1 (stereo unspecified) | -3 | -42 | 63* | -60 | 1 | 12
COc1cccc(/C=C/C(=O)c2cccc([N+](=O)[O-])c2)c1 | 0 | -4 | 3 | -27 | 5 | -6
COc1ccc(NS(=O)(=O)c2ccc3nc(COc4ccc(C#N)cc4)[nH]c3c2)cc1 | -10 | -6 | 40 | -6 | -27 | -5
CCCCN=C1NN=C(c2cc3ccccc3o2)CS1 | -1 | 25 | 70* | -45 | -45 | -8
Cc1nc(Nc2nc3ccccc3o2)nc(C)c1C | -1 | 8 | 5 | -15 | -8 | -7
O=C(COc1ccc([N+](=O)[O-])cc1)Nc1nnc(-c2cccnc2)s1 | . | -20 | 69* | -11 | -20 | 20
COc1ccc(CN2CCN(C(=O)c3cccnc3)CC2)cc1Br | -3 | -9 | 2 | 45 | 11 | 60
CCn1cnc2sc(C(=O)N3CCN(Cc4ccc5c(c4)OCO5)CC3)c(C)c2c1=O | -3 | 2 | 21 | 23 | 85* | 16
CCCn1c(=O)c(C(=O)Nc2ccccc2C(=O)OC)c(O)c2ccccc21 | 0 | -325 | 14 | 14 | 45* | -2
Cc1ccc(C(=O)C2CCOC(C)(C)C2)cc1 (stereo unspecified) | -2 | 7 | 15 | 2 | -7 | -6
Cn1nc(C(F)(F)F)cc1-c1ccc(S(N)(=O)=O)s1 | . | 1 | 14 | -11 | -6 | -2
CCCCCC#CCC#CCC#CCC#CCCCC(=O)O | 0 | 32 | 103* | 100* | -58 | 89*
COc1ccc(N2C(=O)C3CCCN3C2c2cc(OC)c(OC)c(OC)c2)cc1 (stereo unspecified) | -1 | 11 | -28 | -25 | 35* | 12
SMILES | Bim-Mcl-1 | Calpain2 inh | Mcl1 Noxa PPI | Mcl1 Bid PPI | p47phox inh | 14-3-3 Bad inh
CCOc1ccc(CN2CCC(C(=O)N3CCN(c4ccccc4F)CC3)CC2)cc1OC | -2 | 10 | 20 | 34 | -8 | 74*
C=C1c2cccc(O)c2C(O)=C2C(=O)[C@]3(O)C(O)=C(C(N)=O)C(=O)[C@@H](N(C)C)[C@@H]3[C@@H](O)[C@H]12 | -6 | -68 | -8 | 3 | 1 | 39
O=C(CNC(=O)c1ccccc1F)OC(C(=O)Nc1cc(C(F)(F)F)ccc1Cl)c1ccccc1 (stereo unspecified) | 0 | 61* | -2 | -2 | -17 | 2
COc1ccccc1NC(=O)COC(=O)C1CCN(/C=C/C(=O)C(F)(F)F)CC1 | 2 | 6 | 21 | -23 | -7 | 3
CC(=O)c1c(C(C)=O)c(C)n(C(c2ccccc2)c2ccccc2)c1C | -1 | 51* | 11 | -25 | -6 | -3
Cc1ccc2cc(C#N)c(SCC(=O)NNC(=O)Cc3ccccc3)nc2c1 | -3 | 59* | -368 | -26 | -4 | -36
COc1ccc(CC(=O)OCC(=O)Nc2ccc(Br)cc2)cc1 | -4 | -11 | -1 | -21 | -9 | -1
NC(=O)C1CCN(S(=O)(=O)c2cccc(C(=O)O)c2)CC1 | 1 | -1 | 1 | 18 | -5 | -14
CNC(=O)CCc1[nH]c2ccccc2c1Sc1ccccc1 | -4 | 8 | -2 | -21 | 34* | 4
Cc1ccc(C(C)C)c(OCc2nc(-c3nonc3N)no2)c1 | 2 | 15 | 8 | 6 | 166* | -16
Cc1cc(-c2nn(-c3ccccc3F)cc2CN(C)CC(O)CO)c(C)s1 (stereo unspecified) | -2 | 10 | 4 | -22 | 8 | 0
Cc1cc(C(=O)COC(=O)c2ccccc2Br)c(C)n1CC1CCCO1 (stereo unspecified) | . | 7 | 6 | -52 | -20 | -1
CCOC(=O)C(=CNc1ccc(Oc2cccnc2)nc1)C(=O)OCC | . | -6 | 5 | -15 | 38* | -7
O=C1c2cccc3cccc(c23)C(=O)N1c1nccs1 | 0 | 3 | -21 | -12 | 6 | 14
Cc1ccc(N=CC2=C(O)CC(c3ccc(Cl)cc3)CC2=O)cc1 (stereo unspecified) | 0 | -60 | -8 | -7 | -5 | 14
O=C(Nc1ccccc1)NC1CCCCNC1=O (stereo unspecified) | . | 2 | -16 | -2 | -3 | 0
C/C(=N/NC(=O)CSc1nc2ccccc2s1)c1ccncc1 | . | -4 | -12 | -9 | 3 | -10
COc1ccc(C(=O)CSc2nnc(NC(=O)C3CC(=O)N(c4ccccc4C)C3)s2)cc1 (stereo unspecified) | 4 | -61 | -3 | -7 | -25 | -10
O=C(CC(C(=O)O)c1c[nH]c2ccccc12)c1ccccc1 (stereo unspecified) | -2 | 18 | 22 | 82* | 1 | 2
CN(C)S(=O)(=O)c1c(Cl)cccc1Cl | 0 | -21 | 10 | -3 | -18 | 81*
Clc1ccc(-c2nnnn2-c2ccc(Cl)cc2)cc1 | . | 8 | -9 | -5 | 1 | 2

Screens (PubChem BioAssay)
